Results on 34 compounds are retold here after PubChem BioAssay.

Experiment [1] in a line: C. neoformans lysis by adenylate kinase leakage – AK release luminescence, cherry-picks, dose response (AID 687000;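 active = fitted dose curve reaches 40% lysis signal rise at or below the highest valid concentration tested for that sample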;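 also: luminescent detection of adenylate kinase leaking from lysed yeast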).
Experiment [2] in a line: viability loss in HepG2 hepatoma cells – cell-based, cherry-picks, set 2, cytotoxicity control, dose response (AID 687002).
Experiment [3] in a line: viability loss in HeLa cells – cell-based, ATP luminescence, cherry-pick samples, cytotoxicity control, dose response (AID 687004;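 active = a fitted half-maximal concentration no higher than twice the top valid tested dose, with signal falling as cells die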).
Experiment [4] in a line: toxicity toward HepG2 liver cells – cell-based, plate reader, cherry-pick, antagonist series, cytotoxicity control, dose response (AID 743416; call rule not given here).

Measured potencies and affinities stand elsewhere. Values without a mark were called inactive. Active and inactive are the calls of the source.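 The calls were made as follows, unless noted: active = a dose-response fit showing signal loss, with half-maximal concentration no higher than twice the top tested dose; inconclusive = flat fit between 30% and 70% signal loss, or poor fit; inactive = the rest.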

As for `O=C(CCN1CCCCC1)NCC[C@@H]1CC[C@H](NC(=O)c2ccc(F)cc2)[C@@H](CO)O1`, the outcome in experiment [1], in experiment [2] and in experiment [3] was inactive.
Regarding `C[C@H]1CN([C@@H](C)CO)C(=O)Cc2cc(NC(=O)C3CC3)ccc2O[C@@H]1CN(C)C(=O)Nc1cccc2ccccc12`, the result in experiment [1], in experiment [2] and in experiment [3] was inactive.
As for `CC12CC3CC(C)(C1)CC(C(=O)NC(=S)N1CCCCC1)(C3)C2`, the compound was classed as inactive in experiment [1], in experiment [2] and in experiment [3].
As to `Cc1noc(C)c1NC(=O)N(C)C[C@H]1Oc2ccc(N(C)C)cc2C(=O)N([C@H](C)CO)C[C@@H]1C`, the result in experiment [1], in experiment [2] and in experiment [3] was inactive.
As to `CNC[C@H]1OCCCC[C@H](C)Oc2ccc(NC(=O)Cc3ccccc3)cc2C(=O)N([C@H](C)CO)C[C@@H]1C`, the result in experiment [1], in experiment [2] and in experiment [3] was inactive.
`CC(=O)N1[C@H](CO)[C@H](c2ccc(-c3ccccc3)cc2)[C@@H]1CNC(=O)C1CC1`: the compound was called inactive in experiment [1], in experiment [2] and in experiment [3].
Regarding `Cc1noc(C)c1NC(=O)N(C)C[C@H]1OCCCC[C@@H](C)Oc2ccc(NC(=O)NC(C)C)cc2C(=O)N([C@H](C)CO)C[C@H]1C`, the compound was classed as inactive in experiment [1], in experiment [2] and in experiment [3].
For the compound `Cc1ccccc1-n1ncc2c(SCC(=O)N3c4ccccc4CC3C)ncnc21` (stereo not drawn), the compound was called inactive in experiment [1], in experiment [2] and in experiment [3].
Take `CC(C)NC(=O)N(C)C[C@H]1Oc2c(NS(=O)(=O)c3ccc(Cl)cc3)cccc2C(=O)N([C@@H](C)CO)C[C@@H]1C`: the compound was called inactive in experiment [1], in experiment [2] and in experiment [3].
For the compound `CC(C)COc1ccc(CNC(=S)NCc2ccccc2)cc1`, the compound was called inactive in experiment [1], in experiment [2] and in experiment [3].
As to `C[C@@H]1CCCCO[C@H](CN(C)Cc2ccccc2)[C@H](C)CN([C@@H](C)CO)C(=O)c2cc(NS(=O)(=O)c3cccs3)ccc2O1`, the compound was classed as inactive in experiment [1], in experiment [2] and in experiment [3].
Turning to `Cc1ccc(C(=O)Nc2ccc3ncccc3c2)cc1`, the call in experiment [1], in experiment [2] and in experiment [4] was inactive.
For `CCC(=O)N1[C@H](CN(C)C(C)=O)[C@@H](c2ccc(C3=CCCCC3)cc2)[C@@H]1CO`, the compound was called inactive in experiment [1], in experiment [2] and in experiment [3].
On to `Cc1noc(C)c1NC(=O)N(C)C[C@H]1Oc2ccc(NC(=O)C3CC3)cc2CC(=O)N([C@@H](C)CO)C[C@H]1C`, for which the compound was called inactive in experiment [1], in experiment [2] and in experiment [3].
Take `CC(NC1CCCC1)C(=O)Nc1ccccc1-c1ccccc1` (stereo not drawn): the result in experiment [1], in experiment [2] and in experiment [3] was inactive.
In the case of `O=C(Oc1ccc2c3c(c(=O)oc2c1)CCCC3)c1ccco1`, the result in experiment [1], in experiment [2] and in experiment [3] was inactive.
`CCCn1c(=S)[nH]c2cc(Cl)ccc21`: the call in experiment [1], in experiment [2] and in experiment [3] was inactive.
Turning to `Cc1cc(C)c(NC(=O)CNC(=O)CNC(=O)C2CCCCC2)c(C)c1`, the outcome in experiment [1], in experiment [2] and in experiment [3] was inactive.
Turning to `COc1cccc(CNC(=O)COc2ccc(C(=O)c3ccccc3)cc2)c1`, the call in experiment [1], in experiment [2] and in experiment [3] was inactive.
Consider `CC(=O)N[C@H]1CC[C@@H](CCNC(=O)C2CCC2)O[C@H]1CO`, for which the call in experiment [1], in experiment [2] and in experiment [3] was inactive.
In the case of `Cc1ccccc1NC(=O)C1CCC(=O)N1` (stereo not drawn), the result in experiment [1], in experiment [2] and in experiment [3] was inactive.
On to `Cc1ccc(OCCn2c(=S)[nH]c3ccccc32)c(C(C)C)c1`, for which the compound was called inactive in experiment [2].
For `Cc1cccc(OCC(=O)NCc2ccccc2)c1`, the compound was classed as inactive in experiment [1], in experiment [2] and in experiment [3].
On to `C[C@H](NC(=O)C[C@H]1CC[C@@H](NC(=O)Cc2ccccn2)[C@@H](CO)O1)c1ccccc1`, for which the outcome in experiment [1], in experiment [2] and in experiment [3] was inactive.
Take `Cc1ccccc1OCC(=O)NC(C)c1ccccc1` (stereo not drawn): the result in experiment [1], in experiment [2] and in experiment [3] was inactive.
For the compound `CCCN1C(=O)C(O)(C2CC(=O)CC(C)(C)O2)c2ccccc21` (stereo not drawn), the result in experiment [1], in experiment [2] and in experiment [3] was inactive.
Take `C[C@H](CO)N1C[C@H](C)[C@H](CN(C)Cc2ccccc2F)Oc2cc(C3=CCCC3)ccc2S1(=O)=O`: the compound was classed as inactive in experiment [1] and in experiment [3].
As for `CCc1ccc(NC(=O)[C@H](C)NC(=O)C2CCN(C(=O)[C@@H](N)CC(C)C)CC2)cc1`, the compound was classed as inactive in experiment [1], in experiment [2] and in experiment [3].
Regarding `CCc1ccc(C(=O)NC(=S)Nc2ccccc2N2CCOCC2)cc1`, the result in experiment [1], in experiment [2] and in experiment [3] was inactive.
Turning to `O=C(CCCNC(=O)c1ccc(Cl)cc1)Nc1nccs1`, the call in experiment [1], in experiment [2] and in experiment [3] was inactive.
Turning to `CCCC(=O)Nc1ccc2c(c1)OC[C@H](C)N(Cc1ccccn1)C[C@H](C)[C@H](OC)CN(C)C2=O`, the outcome in experiment [1], in experiment [2] and in experiment [3] was inactive.
With `O=C(NC(=S)Nc1ccccc1N1CCOCC1)c1ccccc1F`, the outcome in experiment [1], in experiment [2] and in experiment [3] was inactive.
In the case of `CCN(CC)CC(=O)N(CC(=O)Nc1c(C)cc(C)cc1C)C1CCCCC1`, the outcome in experiment [1], in experiment [2] and in experiment [3] was inactive.
Take `COC(=O)C1=C(C)N(Cc2ccc(Cl)cc2)C(=S)NC1c1ccc(F)cc1` (stereo not drawn): the result in experiment [2] and in experiment [3] was inactive.
